# Test results from PubChem BioAssay (NCATS).
# Several values for one entry are separate records, joined by “and”; a condition that tells them apart may be missing. Equal entries are not always repeated. Unmarked numbers belong to inactive results. Results filed as inconclusive are left out. Where a call stands in place of a potency, no number is given. Activity calls are given as the source filed them. Unless noted, the call rests on the fitted dose curve; in most records, active means well fitted curve in the direction sought with a large enough effect; inconclusive means small, poorly fitted or top-dose-only effect, or another doubt; inactive means no such curve, though single readings can be large; an effect the other way counts as inactive or inconclusive.
# Assays:
# [1] = target: Peroxisome proliferator-activated receptor alpha (Homo sapiens) (UniProt Q07869); test: qHTS assay for small molecule agonists of the peroxisome proliferator-activated receptor alpha (PPARalpha) signaling pathway (AID 651778); details: PathHunter PPARalpha complementation, chemiluminescence, 6 h; active compounds read high
# Outline: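 Cells plated at 2,000/well and held overnight at 37 C, 5% CO2, then compound added by pin tool for 6 hr; after PathHunter detection reagent and 60 min at room temperature, chemiluminescence from enzyme complementation was read.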
# [2] = qHTS for Activators of Parkin Expression: LOPAC Validation Assay (NLuc Reporter) (AID 720572)
# Outline: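 Cells harboring the Parkin-promoter coincidence reporter were treated for 24 h at seven concentrations. NLuc output was measured sequentially after the FLuc channel and scaled between DMSO and positive control values.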
# [3] = qHTS for Activators of Parkin Expression: LOPAC Validation Assay (FLuc Reporter) (AID 720573)
# Outline: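 Neuronal cell line stably expressing FLuc/NLuc coincidence reporter under the Parkin promoter, 1,500 cells/well, dosed 24 h after seeding in 7-point series for 24 h at 37 C. FLuc luminescence read; normalized to DMSO and positive control (100%).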
# [4] = qHTS assay for small molecule agonists of the antioxidant response element (ARE) signaling pathway measured by Nrf2-dependant transcriptional activity (AID 720636; active means well fitted curve in the direction sought with a large enough effect in the repeat runs; an effect the other way counts as inactive or inconclusive; further: potency means the concentration at half of the fitted maximal effect)
# Outline: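 Nrf2-dependent transcription read as ONE-Glo luciferase signal from ARE-luc HepG2 reporter cells after 16 hr compound treatment at 37 C, 5% CO2, in assay medium with 1% dialyzed FBS.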
# [5] = qHTS assay for small molecule agonists of the antioxidant response element (ARE) signaling pathway measured by Nrf2-dependant transcriptional activity - cell viability counter screen (AID 720653; active means well fitted curve in the direction sought with a large enough effect in the repeat runs; an effect the other way counts as inactive or inconclusive; further: potency means the concentration at half of the fitted maximal effect); details: ARE-bla HepG2 viability, CellTiter-Glo ATP luminescence, 16 h; max response: active compounds read low
# Outline: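 ARE-bla HepG2 cells (2,000/well) rested 5 hrs at 37C/5% CO2, then exposed to compounds in DMSO for 16 hrs. Viability was read in the same wells as intracellular ATP by luminescence, 30 min at room temperature after reagent addition.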
# [6] = target: Nuclear receptor ROR-gamma (Homo sapiens) (UniProt P51449); test: qHTS assay for small molecule antagonists of the retinoid-related orphan receptor gamma (ROR-gamma) signaling pathway (AID 651802);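 further: CHO cells with doxycycline-induced ROR-gamma expression; series mostly up to about 92 µM; nearly all actives have a fitted effect of over 60% in size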
# Outline: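 Steps: cells dispensed; compound or DMSO transferred by pin tool; doxycycline added to induce the ROR response element-driven luciferase; plates held 16hr at 37C; ONE-Glo added and luminescence measured.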
# [7] = qHTS assay for small molecule antagonists of the retinoid-related orphan receptor gamma (ROR-gamma) signaling pathway - cell viability counter screen (AID 720652; active means well fitted curve in the direction sought with a large enough effect in the repeat runs; an effect the other way counts as inactive or inconclusive;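 further: CHO reporter cells with doxycycline-induced ROR-gamma expression; series mostly up to about 92 µM; compound exposure lasted 16 hr before ATP read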)
# Outline: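 Steps: seed CHO cells bearing TET-inducible ROR and ROR response element-luciferase; rest 5 hr at 37 C; add compound, then doxycycline; incubate 16 hr; add CellTiter-Glo and read luminescence as ATP-based viability.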
# [8] = target: Tyrosine-protein kinase Yes (Homo sapiens) (UniProt P07947); test: qHTS for small molecule inhibitors of Yes1 kinase: Primary Screen (AID 686947); further: nearly all actives have a fitted effect of over 60% in size
# Outline: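 ADP-Glo luminescence reports ADP formed by 4 nM Yes1 phosphorylating poly(E4Y) (0.3 mg/mL) with 0.1 mM ATP for 60 min at room temperature, following 20 min compound preincubation; normalised between DMSO wells with and without enzyme.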
# [9] = qHTS for small molecule inhibitors of Yes1 kinase: Counter Assay (AID 686950);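 further: no kinase present so only ADP-Glo detection of a fixed ADP amount is tested; luminescence from ADP-Glo reporting ADP in a fixed ATP and ADP mixture; series mostly up to about 77 µM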
# Outline: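 Measuring interference with ADP-Glo, the assay ran 60 min at room temperature on an ATP/ADP mix lacking enzyme. Values were normalized to ATP-plus-ADP (maximum) and ATP-only (minimum) DMSO controls.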
# [10] = target: Arylsulfatase A (Homo sapiens) (UniProt P15289); test: qHTS screen for enhancers of Arylsulfatase A (ASA1): LOPAC Validation Assay (AID 720538); further: potency means the concentration at half of the fitted maximal effect
# Outline: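 SV40-transformed fibroblasts from an MLD patient (ASA-I179S) were treated with compound for 48 h at 37 C. They were then lysed with 0.5 mM pNCS substrate (final) for 14 h at room temperature and stopped with NaOH; signal read by fluorescence (Ex 525/Em 598 nm), with increase denoting enhanced activity.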
# Sequence of Arylsulfatase A (Homo sapiens) (P15289 whole entry, looked up): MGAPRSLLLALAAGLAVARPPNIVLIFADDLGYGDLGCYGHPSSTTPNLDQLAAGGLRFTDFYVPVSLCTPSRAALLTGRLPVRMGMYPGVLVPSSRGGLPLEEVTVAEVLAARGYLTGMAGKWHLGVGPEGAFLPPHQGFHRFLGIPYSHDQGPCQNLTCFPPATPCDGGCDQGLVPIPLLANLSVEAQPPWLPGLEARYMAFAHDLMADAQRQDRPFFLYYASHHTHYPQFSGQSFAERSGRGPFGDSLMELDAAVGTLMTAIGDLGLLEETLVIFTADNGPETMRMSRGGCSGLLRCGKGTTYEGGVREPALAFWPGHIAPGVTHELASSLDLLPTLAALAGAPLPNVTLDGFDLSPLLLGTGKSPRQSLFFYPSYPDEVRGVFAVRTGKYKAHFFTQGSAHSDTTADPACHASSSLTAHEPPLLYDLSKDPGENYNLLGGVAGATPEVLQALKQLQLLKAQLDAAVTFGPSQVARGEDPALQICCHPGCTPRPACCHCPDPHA
# Sequence of Peroxisome proliferator-activated receptor alpha (Homo sapiens) (Q07869 whole entry, looked up): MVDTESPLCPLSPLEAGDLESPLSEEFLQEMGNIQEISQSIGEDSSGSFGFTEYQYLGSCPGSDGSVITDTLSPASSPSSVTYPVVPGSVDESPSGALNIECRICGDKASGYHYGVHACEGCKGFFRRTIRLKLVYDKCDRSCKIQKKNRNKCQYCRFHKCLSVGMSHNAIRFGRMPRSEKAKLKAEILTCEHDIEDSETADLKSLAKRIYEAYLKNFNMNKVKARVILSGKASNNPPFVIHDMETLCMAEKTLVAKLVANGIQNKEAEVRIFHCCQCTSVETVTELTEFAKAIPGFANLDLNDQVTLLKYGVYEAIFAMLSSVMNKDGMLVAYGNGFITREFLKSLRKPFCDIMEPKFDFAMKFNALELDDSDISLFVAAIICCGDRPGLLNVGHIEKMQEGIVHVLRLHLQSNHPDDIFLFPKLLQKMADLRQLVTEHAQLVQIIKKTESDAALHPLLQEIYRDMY
# Sequence of Tyrosine-protein kinase Yes (Homo sapiens) (P07947 whole entry, looked up): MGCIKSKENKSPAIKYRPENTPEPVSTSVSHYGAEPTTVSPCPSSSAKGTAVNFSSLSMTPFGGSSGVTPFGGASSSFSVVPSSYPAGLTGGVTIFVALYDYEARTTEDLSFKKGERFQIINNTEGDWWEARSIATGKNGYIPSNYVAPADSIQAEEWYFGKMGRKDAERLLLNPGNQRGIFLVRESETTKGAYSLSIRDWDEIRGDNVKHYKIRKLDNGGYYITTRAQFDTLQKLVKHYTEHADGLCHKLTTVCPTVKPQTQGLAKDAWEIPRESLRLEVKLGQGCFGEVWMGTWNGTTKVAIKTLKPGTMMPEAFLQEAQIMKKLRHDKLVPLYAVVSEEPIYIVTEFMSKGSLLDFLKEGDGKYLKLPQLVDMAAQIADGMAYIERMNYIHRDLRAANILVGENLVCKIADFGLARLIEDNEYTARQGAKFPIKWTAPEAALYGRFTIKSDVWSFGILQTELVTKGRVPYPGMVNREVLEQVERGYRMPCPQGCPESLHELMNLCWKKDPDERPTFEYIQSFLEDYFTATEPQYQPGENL
# Sequence of Nuclear receptor ROR-gamma (Homo sapiens) (P51449 whole entry, looked up): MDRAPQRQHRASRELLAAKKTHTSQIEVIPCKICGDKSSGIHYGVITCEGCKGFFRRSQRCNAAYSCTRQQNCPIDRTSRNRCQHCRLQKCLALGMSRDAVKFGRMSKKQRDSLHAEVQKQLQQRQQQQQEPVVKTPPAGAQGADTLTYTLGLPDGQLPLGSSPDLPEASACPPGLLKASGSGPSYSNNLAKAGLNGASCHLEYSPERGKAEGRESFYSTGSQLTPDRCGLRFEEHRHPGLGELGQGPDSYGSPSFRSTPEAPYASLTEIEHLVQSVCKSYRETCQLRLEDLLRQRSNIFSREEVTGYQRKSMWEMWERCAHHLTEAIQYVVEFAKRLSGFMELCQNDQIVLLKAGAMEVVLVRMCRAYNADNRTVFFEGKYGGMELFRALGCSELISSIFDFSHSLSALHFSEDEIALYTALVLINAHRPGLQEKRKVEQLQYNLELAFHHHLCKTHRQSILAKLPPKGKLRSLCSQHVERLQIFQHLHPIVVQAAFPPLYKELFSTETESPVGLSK
compound,measurement,setting,value
CNC[C@H](O)c1ccc(O)c(O)c1,max response,[1],-0.497%
same,outcome,[2],inactive
same,Potency,[3],inactive
same,Potency,[4],inactive
same,max response,[5],4.44%
Cc1ccc(C)c(OCCCC(C)(C)C(=O)O)c1,max response,[1],0.635% and 1.7%
same,outcome,[6],inactive
same,Potency,[4],inactive
same,outcome,[7],inactive
same,max response,[5],-1.19% and -0.256%
O=C(NOCC1CC1)c1ccc(F)c(F)c1Nc1ccc(I)cc1Cl,Potency,[8],inactive
same,outcome,[9],inactive
Cc1nc(Nc2ncc(C(=O)Nc3c(C)cccc3Cl)s2)cc(N2CCN(CCO)CC2)n1,outcome,[9],inactive
CCc1nc(N)nc(N)c1-c1ccc(Cl)cc1,max response,[1],-1.61% and -1.39%
same,Potency,[4],inactive
same,outcome,[7],inactive
same,Potency,[5],11.2 µM (active)
COc1cc(OC)c(C(=O)CCCN2CCCC2)c(OC)c1,max response,[1],-0.755%
same,Potency,[4],inactive
same,max response,[5],-3.27%
Nc1ccc(S(N)(=O)=O)cc1,max response,[1],3.64%
same,Potency,[4],inactive
same,outcome,[7],inactive
same,max response,[5],0.534%
Nc1ccn([C@@H]2O[C@H](CO)[C@@H](O)C2O)c(=O)n1 (stereo partly specified),Potency,[10],inactive
same,outcome,[2],inactive
same,Potency,[3],inactive
CC(=O)Nc1ccc(O)cc1,Potency,[4],inactive
same,outcome,[7],inactive
same,max response,[5],-1.61% and -10.9%
COc1cc2c(N3CCN(C(=O)Nc4ccc(OC(C)C)cc4)CC3)ncnc2cc1OCCCN1CCCCC1,outcome,[9],inactive
CC1(C)C(=O)N(CCN2CCC(C(=O)c3ccc(F)cc3)CC2)c2ccccc21,Potency,[10],inactive
same,outcome,[2],inactive
same,Potency,[3],inactive
Cc1ccc(Nc2nccc(N(C)c3ccc4c(C)n(C)nc4c3)n2)cc1S(N)(=O)=O,outcome,[9],inactive
CC(C)c1ccc2c(c1)c(SC(C)(C)C)c(CC(C)(C)C(=O)O)n2Cc1ccc(Cl)cc1,outcome,[9],inactive
same,Potency,[10],inactive
same,Potency,[3],inactive
NC(=NCc1ccccc1)NC(=O)c1nc(Cl)c(N)nc1N,outcome,[2],inactive
same,Potency,[3],inactive
Oc1ccc2ccccc2c1SSc1c(O)ccc2ccccc12,outcome,[2],inactive
same,Potency,[3],inactive
NCCCCNCCCN,Potency,[10],inactive
same,outcome,[2],inactive
same,Potency,[3],inactive
O=C(c1ccccc1)c1ccc2n1CCC2C(=O)O (stereo unspecified),Potency,[10],inactive
same,outcome,[2],inactive
COc1cc2nc(N3CCN(C(=O)C4CCCO4)CC3)nc(N)c2cc1OC (stereo unspecified),outcome,[2],inactive
same,Potency,[3],inactive
COc1ccccc1N1CCN(CCN(C(=O)C2CCCCC2)c2ccccn2)CC1,Potency,[10],inactive
same,outcome,[2],inactive
same,Potency,[3],inactive
O=c1c(O)c(-c2cc(O)c(O)c(O)c2)oc2cc(O)cc(O)c12,outcome,[2],inactive
same,Potency,[3],inactive
O=C1c2ccccc2-c2n[nH]c3cccc1c23,Potency,[10],inactive
Cc1c(OCC(F)(F)F)ccnc1CS(=O)c1nc2ccccc2[nH]1 (stereo unspecified),Potency,[10],inactive
same,outcome,[2],inactive
Nc1nc(N)c(N=O)c(OCC2CCCCC2)n1,Potency,[10],inactive
same,outcome,[2],inactive
same,Potency,[3],inactive
NNc1nncc2ccccc12,Potency,[10],inactive
COc1cc2c(cc1OC)C1CC(=O)C(CC(C)C)CN1CC2 (stereo unspecified),outcome,[2],inactive
same,Potency,[3],inactive
O=C(CCc1ccc(O)cc1)c1c(O)cc(O)cc1O,Potency,[10],2.69 µM (active)
same,outcome,[2],inactive
same,Potency,[3],inactive
COc1ccc2cc([C@H](C)C(=O)O)ccc2c1,Potency,[10],inactive
same,outcome,[2],inactive
same,Potency,[3],inactive
CC(=O)O[C@H]1C(=O)[C@@]2(C)C([C@H](OC(=O)c3ccccc3)[C@]3(O)C[C@H](OC(=O)[C@H](O)[C@@H](NC(=O)c4ccccc4)c4ccccc4)C(C)=C1C3(C)C)[C@]1(OC(C)=O)CO[C@@H]1C[C@@H]2O (stereo partly specified),Potency,[10],inactive
same,outcome,[2],inactive
same,Potency,[3],inactive
O=C(O)c1cccnc1Nc1cccc(C(F)(F)F)c1,Potency,[10],inactive
same,outcome,[2],inactive
same,Potency,[3],inactive
O=C1c2c(O)cc(O)cc2OC(c2ccc(O)c(O)c2)C1O (stereo unspecified),outcome,[2],inactive
same,Potency,[3],inactive
CCN(CC)C(=S)SSC(=S)N(CC)CC,Potency,[10],inactive
same,Potency,[4],27.3 µM (active)
O=c1cc(N2CCOCC2)oc2c(-c3ccccc3)cccc12,Potency,[10],inactive
C[C@H](Cc1ccc(O)c(O)c1)[C@@H](C)Cc1ccc(O)c(O)c1,Potency,[3],inactive
Nc1nc(OCc2ccccc2)c2[nH]cnc2n1,outcome,[2],inactive
same,Potency,[3],inactive
OC(CN1CCN(c2cccc(Cl)c2)CC1)C(c1ccccc1)c1ccccc1 (stereo unspecified),Potency,[10],inactive
same,outcome,[2],inactive
same,Potency,[3],inactive
O=C1NC(=O)C(c2ccccc2[N+](=O)[O-])=C1Nc1ccc(O)c(Cl)c1,outcome,[2],inactive
same,Potency,[3],inactive
CN(C)CCCC1(c2ccc(F)cc2)OCc2cc(C#N)ccc21 (stereo unspecified),Potency,[10],inactive
same,outcome,[2],inactive
same,Potency,[3],inactive
Cc1ccc(NC(=O)c2ccc(CN3CCN(C)CC3)cc2)cc1Nc1nccc(-c2cccnc2)n1,outcome,[9],inactive
COc1cc(Nc2c(C#N)cnc3cc(OCCCN4CCN(C)CC4)c(OC)cc23)c(Cl)cc1Cl,outcome,[9],inactive
O=c1ccc2ccc(O)c(O)c2o1,Potency,[10],inactive
same,outcome,[2],inactive
same,Potency,[3],inactive
